Assay outcomes as filed in PubChem BioAssay.
DAX1 inh-1 – inhibits human nuclear receptor DAX1; P51843; inhibition, % at 6.75 µM; HEK293 Gal4-DAX1 luciferase reporter, luminescence; AID 504766; actives 0.99% (n = 340,000);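 active = inhibition above the mean over all tested compounds plus 3 SD, cut at about 4.2% in these data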;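 note: inhibition shows as a rise in luminescence from relieved DAX1 repression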
Target sequence (P51843 207-470 limits assumed): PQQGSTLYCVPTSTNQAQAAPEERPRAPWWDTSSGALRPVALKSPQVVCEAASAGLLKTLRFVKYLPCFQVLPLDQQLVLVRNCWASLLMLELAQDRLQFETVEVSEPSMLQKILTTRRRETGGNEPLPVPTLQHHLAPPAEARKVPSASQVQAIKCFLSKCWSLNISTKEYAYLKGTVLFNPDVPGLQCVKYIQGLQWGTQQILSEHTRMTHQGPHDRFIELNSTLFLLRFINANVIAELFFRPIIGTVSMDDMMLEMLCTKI
DAX1 inh-2 – DAX1 (NR0B1) inhibition, primary screen | actives 1.1% (n = 370,000) | inhibition, % at 6.8 µM | HEK293T StAR-luciferase reporter, SF-1/DAX-1 repression relief;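 active = inhibition above the mean over all tested compounds plus 3 SD, cut at about 3.6% in these data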;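 note: higher inhibition means more luminescence from relief of DAX-1 repression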
hcDAF-12 act – activates DAF-12 receptor from parasite H. contortus; HEK293 hcDAF-12 lit1-tk-luc reporter, luminescence; 0% DMSO, 100% Δ7-dafachronic acid; activation, % at 6.8 µM; actives 1.4% (n = 370,000); AID 652067;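 active = activation above the mean of all tested compounds plus 3 SD, cut at about 5.5% in these data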
hgDAF12 agonist – hgDAF-12 agonism, primary luciferase screen | HEK293 GAL4-hgDAF12 UAS-luciferase reporter, agonist luminescence; normalized to butyrate control | activation, % at 6.8 µM | actives 1.8% (n = 370,000) | AID 687014;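 active = activation above a cutoff set at the mean of all screened compounds plus 3 SD, cut at about 10% in these data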
ssDAF12 agonist – activators of S. stercoralis DAF-12 nuclear receptor | actives 1% (n = 370,000) | HEK293 ssDAF-12/GRIP1 lit1-tk-luc reporter, luminescence; % of 3 µM dafachronic acid response | activation, % at 6.8 µM;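 active = activation above the mean over all tested compounds plus 3 SD, cut at about 0.9% in these data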
Hits are given with their value. Shown are actives, neighbours in structure and some others; about 4.1% of the full set was active somewhere.

Results for COc1ccc(CNC(=O)c2ccc(Cl)c(NC3=NC4CS(=O)(=O)CC4S3)c2)cc1 (configuration not stated) ?
DAX1 inh-1: inactive; DAX1 inh-2: inactive; hcDAF-12 act: inactive; hgDAF12 agonist: 11; ssDAF12 agonist: inactive

How did Cc1cc(C(=O)CN2C(=O)NC3(CCCCC3)C2=O)c(C)n1Cc1ccco1 do in these assays?
DAX1 inh-1: 7.1; DAX1 inh-2: 4.0; hcDAF-12 act: inactive; hgDAF12 agonist: 11.3; ssDAF12 agonist: 2.6

What do the screens show for `CN(C)c1ccc(C(=O)Nc2cccc(S(=O)(=O)NC3=NCCCCC3)c2)cc1`?
DAX1 inh-1: inactive; DAX1 inh-2: inactive; hcDAF-12 act: inactive; hgDAF12 agonist: inactive; ssDAF12 agonist: inactive

How did CC(COc1cccc(C#N)c1)CN1CCC(C(O)(c2ccccc2)c2ccccc2)CC1 (configuration not stated) do in these assays?
DAX1 inh-2: inactive; hcDAF-12 act: inactive; hgDAF12 agonist: inactive; ssDAF12 agonist: inactive

Results for Cc1ccc(S(=O)(=O)/N=C/N(C)C)cc1 ?
DAX1 inh-1: inactive; DAX1 inh-2: inactive; hcDAF-12 act: inactive; hgDAF12 agonist: inactive; ssDAF12 agonist: inactive

How did COc1ccccc1CCC[C@@H](CCS(=O)(=O)C(C)C)CC1CCCCC1 do in these assays?
DAX1 inh-2: inactive; hcDAF-12 act: inactive; hgDAF12 agonist: inactive; ssDAF12 agonist: 2.2

How did O=c1c2cc3cc(Cl)ccc3nc2ncn1CCc1c[nH]c2ccccc12 do in these assays?
DAX1 inh-2: inactive; hcDAF-12 act: inactive; hgDAF12 agonist: inactive; ssDAF12 agonist: 1.5

What do the screens show for `CCN1CCCC1CNC(=O)Cn1cc2c(n1)CCC(C)C2` (configuration not stated)?
DAX1 inh-1: 4.5; DAX1 inh-2: inactive; hcDAF-12 act: inactive; hgDAF12 agonist: inactive; ssDAF12 agonist: inactive

What do the screens show for `Cc1cccc2sc(NC(=O)[C@@H]3CCCN3C(=O)c3cccs3)nc12`?
DAX1 inh-1: inactive; DAX1 inh-2: inactive; hcDAF-12 act: inactive; hgDAF12 agonist: inactive; ssDAF12 agonist: inactive

Results for Cc1cccc(-c2cccc3c4c([nH]c23)[C@@H]2C[C@H](N(C)C(=O)NC3CCCCC3)[C@H]([C@H](C)O)CN2CC4)c1 ?
DAX1 inh-2: inactive; hcDAF-12 act: inactive; hgDAF12 agonist: inactive; ssDAF12 agonist: inactive

How did O=C(C[n+]1cc(Br)cc2ccccc21)c1ccc(Br)cc1 do in these assays?
DAX1 inh-1: inactive; DAX1 inh-2: inactive; hcDAF-12 act: inactive; hgDAF12 agonist: inactive; ssDAF12 agonist: inactive

Results for CC(=O)c1cccc(NC(=O)Nc2ccc3c(c2)CCC3)c1 ?
DAX1 inh-1: inactive; DAX1 inh-2: inactive; hcDAF-12 act: inactive; hgDAF12 agonist: inactive; ssDAF12 agonist: inactive

How did CCOc1ccc(C(=O)NC2CCN(CC(=O)NCc3ccccc3)CC2)cc1 do in these assays?
DAX1 inh-1: inactive; DAX1 inh-2: inactive; hcDAF-12 act: inactive; hgDAF12 agonist: inactive; ssDAF12 agonist: inactive

Results for CSc1n[nH]c(=O)n1C1CCCCC1 ?
DAX1 inh-1: 6.0; DAX1 inh-2: inactive; hcDAF-12 act: inactive; hgDAF12 agonist: inactive; ssDAF12 agonist: inactive

How did O=C1C(=Cc2cccn2-c2ccccc2)C(=O)c2ccccc21 do in these assays?
DAX1 inh-1: inactive; DAX1 inh-2: inactive; hcDAF-12 act: inactive; hgDAF12 agonist: inactive; ssDAF12 agonist: 1.0

How did Cc1nc(-c2ccc(C(=O)Nc3cccc(Br)c3)cc2)cs1 do in these assays?
DAX1 inh-1: inactive; DAX1 inh-2: inactive; hcDAF-12 act: inactive; hgDAF12 agonist: 11; ssDAF12 agonist: inactive

Results for COc1ccccc1OCC(=O)Nc1ccc(S(=O)(=O)Nc2cc(C)on2)cc1 ?
DAX1 inh-1: inactive; DAX1 inh-2: inactive; hcDAF-12 act: inactive; hgDAF12 agonist: inactive; ssDAF12 agonist: 1.2

How did O=C(NCC1CC1(Cl)Cl)Nc1ccc(Cl)c(Cl)c1 (configuration not stated) do in these assays?
DAX1 inh-1: inactive; DAX1 inh-2: inactive; hcDAF-12 act: inactive; hgDAF12 agonist: 11; ssDAF12 agonist: inactive

What do the screens show for `CCOC(=O)c1ccccc1NC(=O)C1CCCO1` (configuration not stated)?
DAX1 inh-1: inactive; DAX1 inh-2: inactive; hcDAF-12 act: inactive; hgDAF12 agonist: inactive; ssDAF12 agonist: inactive

How did CCCCNC(=O)c1cc2c(=O)n3cccc(C)c3nc2s1 do in these assays?
DAX1 inh-1: inactive; DAX1 inh-2: inactive; hcDAF-12 act: inactive; hgDAF12 agonist: inactive; ssDAF12 agonist: inactive

Results for Nn1c(SCC(=O)Nc2nccs2)nnc1-c1cc(-c2ccccc2)n[nH]1 ?
DAX1 inh-2: inactive; hcDAF-12 act: inactive; hgDAF12 agonist: 11; ssDAF12 agonist: inactive

How did C/C(=N\NC(=O)C1CCCC1)c1ccc(Cl)cc1 do in these assays?
DAX1 inh-1: inactive; DAX1 inh-2: inactive; hcDAF-12 act: inactive; hgDAF12 agonist: inactive; ssDAF12 agonist: inactive
